aDG glyco act = activators of alpha-DG glycosylation, primary screen, uHTS, Pro5-aDG cells, AlphaScreen. alpha-DG glycosylation AlphaScreen (IIH6); 0% Pro5, 100% B10-LARGE cell signal. activation, % at 10 µM. 360,000 tested, 0.22% active;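 active = activation of at least 8% versus controls, or a plate z-score of at least 8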;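 note: Pro5 are CHO cells carrying HIG-tagged alpha-DG that lacks glycosylation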
p47phox inh = p47phox/p22phox peptide binding inhibitors, primary screen, biochemical, uHTS, NADPH oxidase regulatory subunit; Neutrophil cytosol factor 1 (Homo sapiens), P14598; fluorescence polarization, 2 h; inhibition, % at 24.7 µM; 220,000 tested, 0.53% active; AID 1274, 2008;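 active = inhibition above about 30%, limit read from the data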;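 note: 0% = p47phox with labelled peptide and 100% = labelled peptide alone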
ZTA counter = ZTA (EBV) inhibition in EBNA-1 counter-screen | inhibition, % at 11 µM | P03206 | AID 2234 | ZTA-DNA binding, fluorescence polarization | 320,000 tested, 0.15% active; in the data active = inhibition above about 33%
EBNA-1 inh = EBNA-1 DNA-binding inhibitors, primary screen, biochemical, fluorescence polarization | AID 1950, 2009 | 300,000 tested, 0.34% active | inhibition, % at 14.8 µM; in the data active = inhibition above about 28%
PG9 binder = binders of HIV-1 gp120 antibody PG9, primary screen, biochemical, TR-FRET. HIV-1 gp120 / PG9 antibody interaction. TR-FRET gp120-PG9 antibody binding. inhibition, % at 6.7 µM. 360,000 tested, 0.43% active. AID 624416, 2012; in the data active = inhibition above about 8.5%
NR1D1 modulator = modulators of Rev-erb alpha DNA binding, primary screen, biochemical, FITC-DNA, fluorescence polarization, uHTS | activity, % at 10 µM | Rev-erbα–FITC-DNA binding, 90 min | Nuclear receptor subfamily 1 group D member 1 (Homo sapiens), P20393 | 370,000 tested, 0.79% active | AID 1259318, 2017;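 active = activity above about 14%, limit read from the data; passing the limit was not always enough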;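 note: 0% = DMSO wells with 35 nM protein and 100% = DMSO wells with 750 nM protein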
Target sequence (P20393 whole entry, looked up): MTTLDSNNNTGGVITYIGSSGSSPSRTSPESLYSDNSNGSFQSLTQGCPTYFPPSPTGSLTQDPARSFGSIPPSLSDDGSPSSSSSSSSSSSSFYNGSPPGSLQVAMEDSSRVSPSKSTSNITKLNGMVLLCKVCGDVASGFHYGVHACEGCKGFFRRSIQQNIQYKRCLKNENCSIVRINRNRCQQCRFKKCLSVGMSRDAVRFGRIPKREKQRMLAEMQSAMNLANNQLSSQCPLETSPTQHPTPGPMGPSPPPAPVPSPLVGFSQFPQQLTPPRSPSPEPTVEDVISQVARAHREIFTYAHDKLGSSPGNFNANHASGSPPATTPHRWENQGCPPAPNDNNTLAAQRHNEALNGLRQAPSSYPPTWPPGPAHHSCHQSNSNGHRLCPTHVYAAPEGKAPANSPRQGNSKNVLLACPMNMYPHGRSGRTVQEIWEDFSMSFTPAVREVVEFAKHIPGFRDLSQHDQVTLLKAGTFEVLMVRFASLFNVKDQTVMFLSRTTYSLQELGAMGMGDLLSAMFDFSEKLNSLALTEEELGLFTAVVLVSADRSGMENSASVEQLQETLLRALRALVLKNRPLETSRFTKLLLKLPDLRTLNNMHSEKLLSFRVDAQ
The depositor's hits bear a star; nt = no result given. Only some compounds are listed: those with a hit (about 1.9% of all), similar ones and a draw of the others.

SMILES	aDG glyco act	p47phox inh	ZTA counter	EBNA-1 inh	PG9 binder	NR1D1 modulator
Cc1ccc(-n2nc(C)c3c(C)c(CCC(=O)NCc4ccccc4)c(C)nc32)cc1	0	130*	6	1	0	15
O=P(O)(O)C(O)(Cc1cnc2ccccn12)P(=O)(O)O	nt	nt	nt	nt	nt	2
COc1ccc(-c2cn3cc(C)ccc3n2)cc1Br	94*	6	0	11	-1	5
CCC(=O)c1ccccc1OCCN1CCN(Cc2ccccc2)CC1	0	2	-21	1	-1	0
COc1ccc(OC)c(S(=O)(=O)Nc2cccc3c(O)cccc23)c1	0	nt	11	-12	1	6
Cc1cc(NC(=O)COc2ccc3ccccc3c2Br)no1	0	nt	nt	nt	10.0*	4
COC(=O)c1ccccc1NC1=C/C(=N\S(=O)(=O)c2cccs2)c2ccccc2C1=O	0	183*	1	2	-3	4
Cc1ccc([N+](=O)[O-])cc1NC(=O)CN1CCCCC1	0	-5	-8	7	-1	1
Cc1ccc([N+](=O)[O-])cc1NC(=O)CN1CCC(C)CC1	0	72*	7	0	-3	-6
COc1ccc(-c2cn3cc(Cl)ccc3n2)cc1OC	0	-8	10	-6	-2	-6
COc1cc(OC)c2c(-c3ccccc3)cc(=O)oc2c1C(CCN1CCN(c2ccccc2)CC1)c1ccc(N(C)C)cc1 (stereo not given)	-1	-2	10	8	0	7
CCOC(=O)c1c2n(c3ccc(OC(C)=O)cc13)CCC2	0	38*	-11	-1	-1	2
CCOc1ccccc1OCCOCCN1CCN(Cc2ccccc2)CC1	1	40*	10	7	1	0
CCOC(=O)c1c(CSc2ccccc2)n(C)c2cc(Br)c(OC)c(O)c12	0	nt	-6	-12	-3	-1
COc1cc(OC)c2ccc(=O)oc2c1C(CCN1CCN(c2ccccc2)CC1)c1ccc(N(C)C)cc1 (stereo not given)	0	94*	10	3	-3	-3
CCN1CCc2c(sc(NC(=O)c3ccc(S(=O)(=O)N(C)c4ccccc4)cc3)c2C(=O)NC)C1	43*	nt	-9	8	nt	nt
COC(=O)[C@@H]1CC(=O)O[C@H](C)C/C=C/C=C/[C@H](O)[C@H](C)C[C@H](CC=O)[C@H](OC2O[C@H](C)[C@@H](OC3C[C@@](C)(O)[C@@H](OC(=O)CC(C)C)[C@H](C)O3)[C@H](N(C)C)[C@H]2O)[C@H]1OC (stereo not given in full)	nt	nt	nt	nt	nt	-3
CCOc1ccccc1OCC(=O)Nc1cc(C)on1	0	nt	nt	nt	1	-6
Cc1cc(NCCCCCCCNc2cc(C)nc3cc([N+](=O)[O-])ccc23)c2ccc([N+](=O)[O-])cc2n1	-1	nt	nt	nt	13*	-4
CO[C@H]1O[C@H](CO)[C@H](O[C@@H]2OC(C(=O)O)[C@@H](O[C@H]3O[C@H](COS(=O)(=O)O)[C@H](O[C@@H]4OC(C(=O)O)[C@@H](O[C@H]5O[C@H](CO)[C@H](O[C@@H]6OC(C(=O)O)[C@@H](O[C@H]7O[C@H](COS(=O)(=O)O)[C@H](O[C@@H]8OC(C(=O)O)=C[C@H](O)C8OS(=O)(=O)O)[C@H](O)[C@H]7NC(C)=O)[C@H](O)[C@H]6O)[C@H](O)[C@H]5NC(C)=O)[C@H](O)[C@H]4O)[C@H](O)[C@H]3NC(C)=O)[C@H](O)[C@H]2O)[C@H](O)[C@H]1NC(C)=O (stereo not given in full)	nt	nt	nt	nt	nt	-4
CCOC(=O)c1c(CSc2ccccc2)n(C)c2cc(Br)c(OCC(O)CNC(CO)(CO)CO)cc12 (stereo not given)	0	42*	21	6	-3	-3
COc1ccc(OC)c(S(=O)(=O)Nc2ccc(O)c3ccccc23)c1	3.2*	-12	7	-13	-1	3
CNC(=O)c1c(NC(=O)c2ccc(S(=O)(=O)N(C)c3ccccc3)cc2)sc2c1CCN(C(C)C)C2	nt	nt	-17	0	0	2

Assay outcomes as filed in PubChem.
